Compound activity deposited in PubChem by Sanford-Burnham Center for Chemical Genomics.
Hits are enriched below; roughly 28% of the tested compounds scored in any of these assays.
CYP2C9 inh – blockers of cytochrome P450 2C9 activity – biochemical, luminescence, ADME assay, primary screen. CYP2C9 Supersomes, luciferin-H conversion. 96,000 compounds, 20% hits. inhibition, % at 5 µM;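 active means blocking of liver enzyme CYP2C9 beyond about 50% at 5 µM, limit read from the data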
CYP2C19 activ – human CYP2C19 activators, primary screen, biochemical, luminescence; recombinant CYP2C19, luciferin-H EGE luminescence; stronger effect = higher value; 0 = fully inhibited enzyme, 1 = untreated enzyme; Cytochrome P450 2C19 (Homo sapiens), P33261; AID 1025, 2008; activation factor at 5 µM; 96,000 tested, under 10 active;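 active means activation factor of at least 2 at 5 µM in the primary screen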
Target sequence (P33261 whole entry, looked up): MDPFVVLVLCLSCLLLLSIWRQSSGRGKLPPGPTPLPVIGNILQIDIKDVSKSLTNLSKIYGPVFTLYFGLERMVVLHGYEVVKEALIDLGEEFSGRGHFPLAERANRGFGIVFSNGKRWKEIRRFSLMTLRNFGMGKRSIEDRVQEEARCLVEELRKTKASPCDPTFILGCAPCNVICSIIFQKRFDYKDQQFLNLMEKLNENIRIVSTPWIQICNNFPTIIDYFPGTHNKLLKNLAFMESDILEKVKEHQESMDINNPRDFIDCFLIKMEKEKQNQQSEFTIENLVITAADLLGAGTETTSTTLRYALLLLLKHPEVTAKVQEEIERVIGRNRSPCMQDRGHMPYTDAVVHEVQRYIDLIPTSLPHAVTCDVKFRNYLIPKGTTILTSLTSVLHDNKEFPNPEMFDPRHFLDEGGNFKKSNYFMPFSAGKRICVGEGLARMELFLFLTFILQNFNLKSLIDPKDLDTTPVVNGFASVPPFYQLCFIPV
CYP2C19 inh – blockers of cytochrome P450 2C19 activity – biochemical, luminescence, ADME assay, primary screen | 96,000 compounds, 21% hits | AID 778, 2007 | P33261 | inhibition, % at 5 µM | CYP2C19 Supersomes, luciferin-H EGE luminescence, 30 min;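 active means CYP2C19 inhibition above a set limit at 5 µM in the primary screen, cut at about 50% in these data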
CYP2C9 act – human CYP2C9 activators, primary screen, biochemical, luminescence; recombinant CYP2C9, luciferin-H conversion; stronger effect = higher value; factor 1 = untreated enzyme, 0 = blocked; activation factor at 5 µM; AID 1024, 2008; 96,000 compounds, 1.4% hits; Cytochrome P450 2C9 (Homo sapiens), P11712;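 active means activation factor of 2 or more for CYP2C9 at a 5 µM dose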
CD11b adhes enh – enhancers of CD11b/CD18 adhesion to fibrinogen, primary screen, K562 cells, luminescence | activation, % at 10 µM | Integrin beta-2 (Homo sapiens) + Integrin alpha-M (Homo sapiens), P05107+P11215 | 93,000 compounds, 0.07% hits | ATPlite luminescence;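 active means 10 µM primary screen giving 50% or more activity, confirmed by 40% or more on retest at that dose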
Mac1 fbg inh – inhibitors of CD11b/CD18 adhesion to fibrinogen, primary screen, K562 cells, luminescence; Integrin beta-2 (Homo sapiens) + Integrin alpha-M (Homo sapiens), P05107+P11215; ATPlite luminescence; Mn2+ added to activate the integrin; inhibition, % at 10 µM; 93,000 compounds, 0.54% hits;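 active means primary inhibition of 50% or more at 10 µM, then 40% or more on retest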
Hits are given with their value.

How did Oc1ccc(-c2[nH]ncc2-c2ccc(Cl)cc2)c(O)c1 do in these assays?
CYP2C9 inh: 91; CYP2C19 activ: inactive; CYP2C19 inh: 92; CYP2C9 act: inactive

How did O=C(CN1CCC(C(=O)c2ccc3c(c2)OCCO3)CC1)NC1CCCC1 do in these assays?
CYP2C9 inh: inactive; CYP2C19 activ: inactive; CYP2C19 inh: 84; CYP2C9 act: inactive; CD11b adhes enh: inactive; Mac1 fbg inh: inactive

Results for Cc1cc(C)c(C)c(OCCCCn2cnc3ccccc3c2=O)c1 ?
CYP2C9 inh: inactive; CYP2C19 activ: inactive; CYP2C19 inh: inactive; CYP2C9 act: inactive; CD11b adhes enh: inactive; Mac1 fbg inh: inactive

Results for COc1ccc(OC)c(-n2nnnc2SCC(=O)NCCc2ccccc2)c1 ?
CYP2C9 inh: 54; CYP2C19 activ: inactive; CYP2C19 inh: 60; CYP2C9 act: inactive; CD11b adhes enh: inactive; Mac1 fbg inh: inactive

What do the screens show for `C=CCOc1c(Cl)cc(/C=N/O)cc1OC`?
CYP2C9 inh: inactive; CYP2C19 activ: inactive; CYP2C19 inh: 98; CYP2C9 act: inactive; CD11b adhes enh: inactive; Mac1 fbg inh: inactive

Results for CC(C)(c1ccccc1)c1ccc(OCCCNCCO)cc1 ?
CYP2C9 inh: inactive; CYP2C19 activ: inactive; CYP2C19 inh: inactive; CYP2C9 act: inactive; CD11b adhes enh: inactive; Mac1 fbg inh: inactive

How did COC(=O)c1c(C)[nH]c(C(=O)CSc2ccc(Cl)cc2)c1C do in these assays?
CYP2C9 inh: 68; CYP2C19 activ: inactive; CYP2C19 inh: inactive; CYP2C9 act: inactive; CD11b adhes enh: inactive; Mac1 fbg inh: inactive

Results for CSc1nc2sc3c(c2c(=O)n1C1CCCCC1)CCN(C)C3 ?
CYP2C9 inh: inactive; CYP2C19 activ: inactive; CYP2C19 inh: inactive; CYP2C9 act: inactive; CD11b adhes enh: inactive; Mac1 fbg inh: inactive

How did C/C(=N\NC(=O)COc1ccc(C)cc1C(C)C)c1cc2ccccc2o1 do in these assays?
CD11b adhes enh: inactive; Mac1 fbg inh: inactive

What do the screens show for `CC(CN1CCCCC1)OC(=O)Cc1ccc(Cl)cc1` (stereo not given)?
CYP2C9 inh: inactive; CYP2C19 activ: inactive; CYP2C19 inh: 60; CYP2C9 act: inactive; CD11b adhes enh: inactive; Mac1 fbg inh: inactive

What do the screens show for `CCOc1ccc(-c2n[nH]c(C)c2-c2ccccc2OC)c(O)c1`?
CYP2C9 inh: inactive; CYP2C19 activ: inactive; CYP2C19 inh: inactive; CYP2C9 act: inactive; CD11b adhes enh: inactive; Mac1 fbg inh: inactive

How did COc1ccc(C2C(C(=O)OCC(=O)NC(C)(C)C)CCC(=O)N2c2ccc(C)cc2)cc1OC (stereo not given) do in these assays?
CYP2C9 inh: inactive; CYP2C19 activ: inactive; CYP2C19 inh: inactive; CYP2C9 act: inactive; CD11b adhes enh: inactive; Mac1 fbg inh: inactive

What do the screens show for `CCOC(=O)Cn1nnnc1C(CC)N(Cc1cc2c(C)cc(C)cc2[nH]c1=O)C1CCCC1` (stereo not given)?
CYP2C9 inh: inactive; CYP2C19 activ: inactive; CYP2C19 inh: inactive; CYP2C9 act: inactive; CD11b adhes enh: inactive; Mac1 fbg inh: inactive

How did COC(=O)c1ccccc1NC(=O)C1CC(=O)N(c2ccc(C)cc2)C1 (stereo not given) do in these assays?
CYP2C9 inh: 56.6; CYP2C19 activ: inactive; CYP2C19 inh: inactive; CYP2C9 act: inactive; CD11b adhes enh: inactive; Mac1 fbg inh: inactive

How did CC1(c2ccccc2)NC(=O)N(CC(=O)Nc2ccc3c(c2)OCO3)C1=O (stereo not given) do in these assays?
CYP2C9 inh: 87; CYP2C19 activ: inactive; CYP2C19 inh: inactive; CYP2C9 act: inactive; CD11b adhes enh: inactive; Mac1 fbg inh: inactive

Results for CCOC(=O)NC(NCc1ccccc1Cl)(C(F)(F)F)C(F)(F)F ?
CYP2C9 inh: inactive; CYP2C19 activ: inactive; CYP2C19 inh: 58; CYP2C9 act: inactive; CD11b adhes enh: inactive; Mac1 fbg inh: inactive

Results for C=C(C)CSc1nc2c(cc1C#N)CCC2 ?
CYP2C9 inh: inactive; CYP2C19 activ: inactive; CYP2C19 inh: 79.8; CYP2C9 act: inactive; CD11b adhes enh: inactive; Mac1 fbg inh: inactive
